In PubChem BioAssay (NCATS):
Results filed as inconclusive are left out. Activity calls are given as the source filed them. Calls follow the shape of the dose curve; as a rule, active = well fitted activation curve with a large enough effect; inconclusive = small, poorly fitted or top-dose-only effect; inactive = no such curve, though single readings can be large or run the other way.

biological target: Nuclear receptor subfamily 1 group I member 3 (Homo sapiens) (UniProt Q14994); assay: qHTS for Constitutive Androstane Receptor (CAR) Agonist screened against the NCATS CANVASS Library (AID 1347373); conditions: HepG2-hCAR-CYP2B6 luciferase reporter, ONE-Glo luminescence; series mostly up to 46.1 µM;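 also: every well also contained 1.5 µM PK11195 alongside the test compound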
Text: Natural products and their derivatives continue to be wellsprings of nascent therapeutic potential. However, many laboratories have limited resources for biological evaluation, leaving their previously isolated or synthesized compounds largely or completely untested. To address this issue, the Canvass library of natural products was assembled (https://tripod.nih.gov/canvass), in collaboration with academic and industry researchers, for quantitative high-throughput screening (qHTS) across a diverse set of cell-based and biochemical assays. The pure (>85% purity by liquid chromatography/mass spectrometry [LC/MS]) Canvass library of 346 natural products were submitted by 45 academic laboratories and companies around the world. We collected pure natural products to circumvent deconvolution and structure elucidation due to time and resource limitations. The library was formatted into 1536-well plates and evaluated in 50 qHTS (in an 11-pnt concentration series) bioassays with broad scope of disease-relevant mechanisms. The resulting data set from 50 different assays was then systematically analyzed to identify overall trends and specific natural products with interesting biological activities. Reported herein are the results of each individual qHTS and their corresponding assay protocol. The constitutive androstane receptor (CAR) is a nuclear receptor which regulates multiple drug metabolizing enzymes (DMEs) and transporters. Activating CAR will generally increase the transcription and subsequent translation of CYP2B6 and CYP3A4. These two DMEs represent about 50% of the drug metabolizing potential in the body. […] Recently, there have also been studies performed indicating CARs role in energy metabolism and cancer therapy. Therefore, inducing or inhibiting CAR's activity could have a potential effect on diabetes and/or cancer. National Center for Advancing Translational Sciences (NCATS), Rockville, MD National Institute of Health (NIH), Bethesda, Maryland
Material: A double-stable (hCAR and CYP2B6-2.2kb) transfected cell line, derived from human hepatoma (HepG2) cells, was utilized for the duration of the quantitative high-throughput screens. The HepG2-CYP2B6-hCAR cells suspended in DMEM culture medium supplemented with 10% FBS, 5 ug/mL blasticidin, 0.5 mg/mL geneticin, 100 U/mL penicillin and 100 ug/mL streptomycin. CAR Agonist assay protocol: 1. In a 1536 well, tissue culture treated white solid bottom plates (Greiner Bio-One North America), 4 uL of engineered HepG2-hCAR-CYP2B6 cell solution (final concentration 2500 cells / well) was dispensed using the Multidrop Combi dispenser (Thermo Fisher Scientific). 2. The assay plates were incubated for 4hr at 37C, 5% CO2 to allow the cells to acclimate and attach. 3. Compounds were pin transferred (~23 nL volume) to the assay plates via Wako Pin-tool (Wako Automation, Richmond VA) equipped with a 1536 pin head. The compounds were transferred to columns 5-48 resulting in a final concentration ranging from 0.6nM to 92uM. 4. One uL of PK11195, was added using a Flying Reagent Dispenser to generate a final concentration of 1.5uM PK11195 inside each well. 5. The assay plates were incubated at 37C, 5% CO2 for 24hr. 6. To measure cell viability, 1 uL of CellTiter-Fluor (Promega) reagent was then added to the assay plates (column 1-48, rows 1-32). The assay plates were incubated for 1hr at 37C, 5% CO2. 7. A first readout of fluorescence signal was acquired via the ViewLux (PerkinElmer) plate reader using a FITC dichroic mirror, excitation 405/10 nm filter, and emission 540/25 nm filter; and using 65 light energy, 1 second exposure, and 2x binning settings. 8. To measure CAR activation, 4 uL of ONE-Glo reagent (Promega) was added to the assay plates (column 1-48, rows 1-32). The assay plates were further incubated at room temperature for 30 min. 9. A second readout of luminescence signal was acquired via the ViewLux plate reader using a clear emission filter, 10 second exposure, 2x binning settings. […]

Chain of Nuclear receptor subfamily 1 group I member 3 (Homo sapiens) (Q14994 whole entry, looked up): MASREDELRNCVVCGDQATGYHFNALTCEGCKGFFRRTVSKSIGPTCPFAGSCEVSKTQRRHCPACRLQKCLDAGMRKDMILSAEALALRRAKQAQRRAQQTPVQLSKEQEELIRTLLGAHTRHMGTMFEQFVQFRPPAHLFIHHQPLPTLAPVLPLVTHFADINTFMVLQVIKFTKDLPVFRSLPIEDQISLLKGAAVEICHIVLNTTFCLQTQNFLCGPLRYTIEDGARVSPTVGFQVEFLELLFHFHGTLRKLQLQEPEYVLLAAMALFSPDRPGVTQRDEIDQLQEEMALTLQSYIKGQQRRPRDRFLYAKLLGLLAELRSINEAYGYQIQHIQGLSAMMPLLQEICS

SMILES	outcome
COc1ccc(C23Oc4cc(OC)cc(OC)c4[C@](O)([C@H](c4ccccc4)C2C(=O)NCCCCNC(=O)c2ccccc2)[C@@H]3O)cc1 (stereo partly specified)	inactive
CCC[C@H]1CC[C@H]2[C@H](C)CCC[C@H]2N1	inactive
NCCc1ccccc1	inactive
CC1=CC(=O)C2=C(C)C[C@H](O)[C@@H]3[C@H](OC(=O)[C@@H]3C)[C@@H]12	inactive
CCC(=O)CCCCC[C@@H]1NC(=O)[C@H]2CCCCN2C(=O)[C@H]([C@@H](C)CC)NC(=O)[C@H](Cc2cn(OC)c3ccccc23)NC1=O	inactive
COC(=O)C1=C2Nc3ccccc3[C@@]23CCN2CC(C(C)=O)C1C[C@H]23 (stereo partly specified)	inactive
CC(=O)N[C@H]1CCN2CCC[C@H]12	inactive
C[C@@H]1CC[C@@H](c2ccoc2)N2C[C@@]3(CC[C@@H]12)CS[C@@]1(CC[C@H]2[C@H](C)CC[C@@H](c4ccoc4)N2[C@@H]1O)C3	inactive
COc1ccc2c3c([nH]c2c1)C(C)=NCC3	inactive
CNCCc1c[nH]c2ccccc12	inactive
O=C(c1ccccc1O)c1[nH]c(Cl)c(Cl)c1-n1c(C(=O)c2ccccc2O)cc(Cl)c1Cl	inactive
c1ccc2c3c([nH]c2c1)CNCC3	inactive
CC[N@@+]1([O-])C[C@]2(C)CC[C@@H](O)[C@@]34C5C[C@H]6CC[C@@]5(C(C[C@H]23)C41)[C@H](O)[C@@]6(O)CO (stereo partly specified)	inactive
CCN1C[C@]2(C)CC[C@H](O)[C@]34C1C(C[C@H]23)[C@@]12CC[C@H](CC14)[C@](O)(COC(=O)c1ccc(OC)c(OC)c1)[C@H]2O (stereo partly specified)	inactive
CC=C1CN(C=O)[C@H]2C[C@@H]1[C@@H](C(=O)OC)[C@@]13CCOC21Nc1ccccc13 (stereo partly specified)	inactive
C=C1[C@@H](C)[C@H]2[C@H](Cc3ccccc3)NC(=O)[C@]23OC(=O)/C=C/[C@H](O)CCC[C@@H](C)C/C=C/[C@H]3[C@@H]1O	inactive

SMILES	outcome
CNCCc1ccccc1	inactive
CN1C(=O)[C@]23CC4C(C)(C)[C@@]5(C[C@@]41CN2CC[C@@]3(C)O)C(=O)Nc1c5ccc2c1OC=CC(C)(C)O2 (stereo partly specified)	inactive
CCCC[C@@H]1CC[C@H]2CCCC(CCC)N12 (stereo partly specified)	inactive
CNCCc1ccc(O)cc1	inactive
CCN1C[C@]2(C)CC[C@@H](O)[C@]34C1[C@H](C[C@H]23)C12CCC(CC14)[C@](O)(CO)[C@H]2O (stereo partly specified)	inactive
CO[C@@H](/C=C/CC/C=C/C(=O)O)[C@@H](O)[C@H](C)/C=C(\C)[C@@H](O)[C@H](C)C(=O)CCCC1CC(=O)NC(=O)C1	inactive
CN(C)Cc1c[nH]c2ccccc12	inactive
CC[C@@H]1CN2CC[C@@]3(O)C(=Nc4cccc(OC)c43)[C@@H]2C[C@@H]1/C(=C\OC)C(=O)OC	inactive
CC1=CC2CC[C@@H]3[C@@H](C)C[C@H](C)[C@@H](C1)N23 (stereo partly specified)	inactive
CCCCC[C@@H]1OC(=O)[C@@H](C)N(C)C(=O)[C@H](CCCCC)OC(=O)C(C)N(C)C(=O)[C@H](CCCCC)OC(=O)[C@@H](C)N(C)C(=O)[C@H](CCCCC)OC(=O)C(C)N(C)C1=O (stereo partly specified)	inactive
CO[C@H](c1ccccc1)[C@H]1NC(=O)C(C)NC(=O)C(C[C@@H](C)CO)N(C)C(=O)[C@@H](C(O)c2cn(C(C)(C)C3CO3)c3ccccc23)NC(=O)C(C(C)C=C(C)C)NC(=O)C(CC(C)C)N(C)C(=O)C(C(C)C)NC1=O (stereo partly specified)	inactive
COc1ccc2c(c1)[nH]c1c(C)nccc12	inactive
CO[C@@H](/C=C/CC/C=C/C(=O)O)[C@@H](O)[C@H](C)[C@@H](O)/C(C)=C/[C@H](C)C(=O)CCCC1CC(=O)NC(=O)C1	inactive
C/C=C1/CN2CC[C@]34C(=Nc5ccccc53)[C@@H]2C[C@@H]1[C@H]4C(=O)OC	inactive
C[C@]12CC(O)C3[C@@H](CCC4C[C@@H](O)CC[C@@]43CO)[C@@]1(O)CCC2C1=CC(=O)OC1 (stereo partly specified)	inactive
